35 compounds from ChEMBL document CHEMBL3433997, “St. Jude Leishmania screening dataset” (2016) can be followed below.

What all share (assay type): functional
Assay [1] has as its target Solute carrier family 2, facilitated glucose transporter member 1 (Homo sapiens) (UniProt P11166). The experiment in a line: ST_JUDE_LEISH: Cytotoxicity at 2uM final concentration against transgenic Leishmania Mexicana promastigotes LmGLUT1 that are glucose transport deficient and complemented with the human glucose transporter GLUT1. Activity is measured by DNA content using SYBR green in vitro.

Assay [2] concerns the target Hexose transporter 1 (Plasmodium falciparum) (UniProt O97467). Nature of the assay: ST_JUDE_LEISH: Cytotoxicity at 2uM final concentration against transgenic Leishmania Mexicana promastigotes LmPfHT that are glucose transport deficient and complemented with the Plasmodium falciparum hexose transporter. Activity is measured by DNA content using SYBR green in vitro.
In assay [3] the target is Glucose transporter (Leishmania mexicana) (UniProt O61059). The experiment in a line: ST_JUDE_LEISH: Cytotoxicity at 2uM final concentration against transgenic Leishmania Mexicana promastigotes LmGT2 that are glucose transport deficient and complemented with the L. Mexicana glucose transporter 2. Activity is measured by DNA content using SYBR green in vitro.

Solute carrier family 2, facilitated glucose transporter member 1 (Homo sapiens), sequence (P11166 whole entry): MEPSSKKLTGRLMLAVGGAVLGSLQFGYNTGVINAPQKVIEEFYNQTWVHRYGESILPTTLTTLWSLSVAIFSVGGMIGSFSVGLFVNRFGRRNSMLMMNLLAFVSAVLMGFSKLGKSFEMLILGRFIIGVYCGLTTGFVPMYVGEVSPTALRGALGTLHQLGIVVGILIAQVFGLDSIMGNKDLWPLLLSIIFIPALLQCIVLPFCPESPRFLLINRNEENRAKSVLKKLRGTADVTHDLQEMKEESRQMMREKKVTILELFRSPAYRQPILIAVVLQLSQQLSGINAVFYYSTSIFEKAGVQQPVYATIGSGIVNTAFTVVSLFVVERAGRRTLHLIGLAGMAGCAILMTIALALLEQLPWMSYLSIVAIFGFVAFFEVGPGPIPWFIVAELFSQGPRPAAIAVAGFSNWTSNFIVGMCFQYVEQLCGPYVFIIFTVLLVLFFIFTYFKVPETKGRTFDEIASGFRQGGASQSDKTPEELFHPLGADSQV

What is called inhibition is the drop in the measured response relative to a control, in per cent. In the case of `Clc1ccc(-c2ccc(CNCCCN3CCCC3)cc2)cc1`, the inhibition in assay [1] was found to be 4.04%; in assay [2] it was 3.04%; in assay [3], 3.65%.

For the compound `CCN1CCC(N(Cc2ccc(-c3ccc(C(F)(F)F)cc3)cc2)C(=O)Cn2c(SCc3cccc(F)c3F)cc(=O)c3ccccc32)C1` (stereo not given), the inhibition in assay [1] was 0.27%; in assay [2] it was -0.31%; in assay [3], -0.18%.

In the case of `CS(=O)(=O)c1ccc(CNCc2ccc(-c3cccc(-c4nc5cc(F)ccc5[nH]4)c3)cc2)cc1`, the inhibition in assay [1] worked out at 3.3%; in assay [2], 1.83%; in assay [3] it was 2.88%.

For `Cc1ccc(NC(=O)c2ccc(CN3CCCN(CC4CCCCC4)CC3)cc2)cc1C`, the inhibition was determined as 7.66% in assay [1], 7.13% in assay [2] and 8.98% in assay [3].

On to `CN(C)CCNC(=O)[C@H](Cc1ccccc1)NC(=O)c1ccc(O)c(-c2ccc(Cl)c(Cl)c2)c1`, for which the values for the inhibition in assay [1], in assay [2] and in assay [3] were -0.64%, 1.18% and -2.32%, respectively.

Turning to `CN1C(=CC(=O)NC(=O)c2ccccc2)C(C)(C)c2ccccc21`, the inhibition in assay [1] stood at 0.52%; in assay [2], 0.41%; in assay [3] it was 0.4%.

With `CCCN(CCC)CCOc1ccc(C(O)(C#CC(O)(c2ccc(OCCN(CCC)CCC)cc2)c2cccc(Cl)c2)c2cccc(Cl)c2)cc1` (stereo not given), the inhibition in assay [1] turned out to be 7.1%; in assay [2], 4.78%; in assay [3], 2.38%.

Take `CC(C)CCN1CCCN(Cc2cccc(NC(=O)c3ccc(-c4ccccc4)cc3)c2)CC1`: the figures for the inhibition in assay [1], in assay [2] and in assay [3] were 2.17%, 0.14% and -0.09%, respectively.

In the case of `Clc1ccc2c(NCCCCCCCCNc3ccnc4cc(Cl)ccc34)ccnc2c1`, the inhibition in assay [1] came out at 2.99%; in assay [2] it was 1.53%; in assay [3], 1.88%.

In the case of `c1ccc(-c2nc(NCCCn3ccnc3)cc(-c3ccncc3)n2)cc1`, the results for the inhibition in assay [1], in assay [2] and in assay [3] were 3.22%, 4.55% and 1.25%, respectively.

For the compound `N#Cc1ccc2c(c1)CCN(CCC1CCC(NC(=O)Nc3ccnc4ccccc34)CC1)C2` (stereo not given), the inhibition in assay [1] came out at 4.82%; in assay [2], 3.39%; in assay [3] it was 1.75%.

Consider `COc1cc2c(cc1N1CCN(C)CC1)N(C(=O)Nc1ccc(-c3ccncc3)c(Cl)c1Cl)CC2`, for which the results for the inhibition in assay [1], in assay [2] and in assay [3] were 0.34%, 0.34% and 0.64%, respectively.

As for `O=C(NC1CC1)c1cnc(N2CCC(Oc3ccc(Cl)cc3)CC2)c(Cl)c1`, the values for the inhibition in assay [1], in assay [2] and in assay [3] were 5.36%, 2.7% and 0.49%, respectively.

On to `O=C(N[C@H]1CCN(Cc2ccc(OCCN3CCNCC3)c3ccccc23)C1)c1ccc(Cl)c(Cl)c1`, for which the results for the inhibition in assay [1], in assay [2] and in assay [3] were 1.1%, 4.37% and 2.91%, respectively.

`O=C(Nc1ccc(-c2cccc(-c3nc4cc(F)ccc4[nH]3)c2)cc1)Nc1ccc(F)c(F)c1F`: the inhibition in assay [1] amounted to 5.34%; in assay [2], 7.02%; in assay [3], 6.78%.

In the case of `CO/C(=C\C=C\c1cc2cc(Cl)c(Cl)cc2[nH]1)C(=O)NCCCN1CCN(c2cccc(OCC(=O)Nc3cccc(C(=O)c4ccccc4)c3)c2)CC1`, the values for the inhibition in assay [1], in assay [2] and in assay [3] were 4.84%, 2.82% and 2.69%, respectively.

As to `Cc1cc(-c2ccc(NC(=O)N3CCc4cc(Cl)c(N5CCN(C)CC5)cc43)cc2)ccc1C#N`, the inhibition in assay [1] turned out to be 78.1%; in assay [2] it was 77.2%; in assay [3] it was 81.7%.

Consider `COc1ccc2ccccc2c1C=NNc1ccnc2cc(Cl)ccc12`, for which the inhibition in assay [1] is 1.99%; in assay [2], 0.95%; in assay [3], 1.17%.

Take `Cc1cc(O)c2c(c1)OC(C)(C)C=C2C1=CCN(Cc2ccccc2)CC1`: the inhibition stood at 5.82% in assay [1], 6.87% in assay [2] and 5.88% in assay [3].

`O=C(Nc1ccc(C(F)(F)F)cc1)NC1CCN(c2ccnc3ccccc23)C1` (stereo not given): the inhibition in assay [1] is 8.02%; in assay [2], 7.55%; in assay [3], 7.55%.

Turning to `CCCN(CC1CC1)c1ncc(-c2cccc(CNCCC3CCCN3C)c2)cn1` (stereo not given), the inhibition in assay [1] stood at 98.4%; in assay [2] it was 26.8%; in assay [3], 104%.

Turning to `Cc1cc(N[C@@H](Cc2ccccc2)C(=O)NCc2cccs2)nc(NCCc2ccc(F)cc2)n1`, the inhibition in assay [1] turned out to be 8.62%; in assay [2], 8.93%; in assay [3] it was 4.14%.

Consider `CS(=O)(=O)CCCNCc1ccc(-c2cc3c(Nc4ccc(OCc5ccccc5)cc4)ncnc3cn2)o1`, for which the inhibition in assay [1] was found to be 2.89%; in assay [2], 2.8%; in assay [3], 2.01%.

Consider `CCNc1cc(C(=O)N[C@@H](Cc2ccccc2)[C@H](O)CNC2(CC)CCCCC2)cc(N2CCCCS2(=O)=O)c1`, for which the inhibition in assay [1] was -0.15%; in assay [2], 0.61%; in assay [3], -2.89%.

On to `c1ccc2oc(-c3cc4ccncc4cc3OC3CCNCC3)cc2c1`, for which the inhibition in assay [1] is -1.3%; in assay [2] it was -3.57%; in assay [3] it was -3.28%.

For the compound `Cc1noc(C)c1-c1ccc2c(Nc3ccc(C#N)cc3)c(C(N)=O)cnc2c1`, the inhibition in assay [1] is 4.95%; in assay [2], 4.62%; in assay [3], 5%.

With `CC(C)(C)c1ccc(C(=O)NC2CCC(CCN3CCc4ccc(S(C)(=O)=O)cc4CC3)CC2)cc1C(F)(F)F` (stereo not given), the figures for the inhibition in assay [1], in assay [2] and in assay [3] were 1.87%, 2.06% and 6.75%, respectively.

Regarding `O=C(Nc1ccccc1)N(Cc1ccc(-c2ccc(CNC3CCCC3)cc2)cc1)C1CCN(Cc2ccccc2)CC1`, the figures for the inhibition in assay [1], in assay [2] and in assay [3] were 4.17%, 3.43% and 2.32%, respectively.

As for `N[C@@H](CCNC1CCN(c2cccc(C(F)(F)F)c2)CC1)Cc1ccc(F)c(F)c1`, the values for the inhibition in assay [1], in assay [2] and in assay [3] were 99.5%, 54.5% and 101%, respectively.

With `Cc1ccc(NS(=O)(=O)c2ccc(-c3ccccc3)cc2)c(Cn2cnc(N3CCCNCC3)cc2=O)c1`, the results for the inhibition in assay [1], in assay [2] and in assay [3] were 4.14%, 3.45% and -3.65%, respectively.

Take `N=C1C=C(N)C(=O)c2ccccc21`: the inhibition in assay [1] was 89%; in assay [2], 100%; in assay [3] it was 94.2%.

With `O=C(Nc1ccc2nccc(N3CCN4CCC[C@H]4C3)c2c1)c1ccc(Cl)c(Cl)c1`, the inhibition in assay [1] was 1.13%; in assay [2] it was 1.72%; in assay [3], -1.03%.

As to `COC(=O)c1ccc2nc(-c3cc(OC)c(O)c(C(=O)NC4CCN(Cc5ccccc5)CC4)c3)[nH]c2c1`, the inhibition amounted to 8.4% in assay [1], 5.32% in assay [2] and 7.01% in assay [3].

In the case of `O=C(Nc1ccc2c(c1)CN(Cc1ccc(N3CCCC3)o1)CCC2)c1ccoc1`, the inhibition in assay [1] is 19.8%; in assay [2], 12.8%; in assay [3] it was 2.73%.

`Fc1ccc2[nH]c(-c3ccc(-c4cccc(CN5CCN(c6ccncc6)CC5)c4)cc3)nc2c1`: the inhibition was 2.37% in assay [1], 1.42% in assay [2] and 4.07% in assay [3].
